Records with an inconclusive call do not appear. Calls of active or inactive are those of the source. Calls follow the shape of the dose curve; as a rule, active = well fitted activation curve with a large enough effect; inconclusive = small, poorly fitted or top-dose-only effect; inactive = no such curve, though single readings can be large or run the other way.

Potency data for 16 compounds are collected here from PubChem BioAssay AID492949 (National Center for Advancing Translational Sciences (NCATS), 2010).
Potency is read from the fitted curve at half-maximal effect.

Chain of Relaxin receptor 1 (Homo sapiens) (Q9HBX9 whole entry, looked up): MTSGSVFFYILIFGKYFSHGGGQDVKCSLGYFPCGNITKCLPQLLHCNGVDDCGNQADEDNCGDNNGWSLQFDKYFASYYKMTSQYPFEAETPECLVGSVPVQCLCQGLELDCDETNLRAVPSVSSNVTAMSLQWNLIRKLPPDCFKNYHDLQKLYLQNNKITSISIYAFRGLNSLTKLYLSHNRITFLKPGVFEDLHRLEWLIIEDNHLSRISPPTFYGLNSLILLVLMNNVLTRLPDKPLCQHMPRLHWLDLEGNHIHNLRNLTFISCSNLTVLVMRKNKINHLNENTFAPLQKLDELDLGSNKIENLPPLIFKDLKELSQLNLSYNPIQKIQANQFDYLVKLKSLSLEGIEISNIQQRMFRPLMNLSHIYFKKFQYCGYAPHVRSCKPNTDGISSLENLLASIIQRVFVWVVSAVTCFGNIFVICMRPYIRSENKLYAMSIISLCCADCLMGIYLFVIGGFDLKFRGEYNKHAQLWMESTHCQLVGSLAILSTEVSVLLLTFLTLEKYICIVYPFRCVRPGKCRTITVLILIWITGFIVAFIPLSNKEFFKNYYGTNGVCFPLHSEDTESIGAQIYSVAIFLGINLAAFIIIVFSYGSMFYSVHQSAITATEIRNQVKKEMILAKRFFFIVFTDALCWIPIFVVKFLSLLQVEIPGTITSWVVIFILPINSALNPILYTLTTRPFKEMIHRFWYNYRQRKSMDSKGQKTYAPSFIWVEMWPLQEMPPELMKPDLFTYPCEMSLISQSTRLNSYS

This assay deals with Relaxin receptor 1 (Homo sapiens) (UniProt Q9HBX9). Nature of the assay: qHTS Assay for Agonists of the Relaxin Receptor RXFP1: THP1 Hit Validation. Also: nearly all actives have a fitted effect of over 60% in size. To be noted: THP1-RXFP1 cells, cAMP TR-FRET, 30 min; series mostly up to 115 µM. In short, it runs like this:
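THP1 cells stably expressing RXFP1 were exposed to compounds for 30 min at 37C with PDE4 inhibitor Ro 20174. Lysate cAMP was read by HTRF, normalized to buffer and 29 nM porcine relaxin, with Hill-fit EC50.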
On the technique in general: qHTS replaces the single test concentration by a dilution series.
As to `Cc1ccccc1OCC(=O)Nc1sc(C(=O)Nc2cccc(C)c2C)c(C)c1C#N`, the Potency is 7.74 µM (active).
As for `Cc1cc2nc3ccc(=[N+](C)C)cc-3sc2cc1N`, the entry is “inactive”.
As for `CCc1cc2cc3c(cc2nc1SCC(=O)Nc1nccs1)OCO3`, the figure is 21.8 µM (active); as for `NC(=O)c1ccccc1NC(=O)CC12CC3CC(CC(C3)C1)C2`, “inactive”; as for `CCC(=O)Nc1ccc(NC(=O)CSc2nc3c(c(=O)n(C)c(=O)n3C)n2CC)cc1`, 43.6 µM (active).
As for `CC1(C)Cc2c(sc3c2c2ncnn2c2nnc(SCC(=O)NCc4ccco4)n32)CO1`, the figure is 5.49 µM (active); as for `COc1ccc(Cl)cc1-c1n[nH]c(=S)o1`, 6.15 µM (active).
`CCCC(=O)Nc1ncnc2c1ncn2[C@@H]1O[C@@H]2OP(=O)(O)OC[C@H]2[C@H]1OC(=O)CCC`: the Potency was 0.69 µM (active).
In the case of `COC(=O)Cn1cnc2c(C#N)c3n(c2c1=O)CCCC3` it was 24.5 µM (active).
In the case of `CCOC(=O)CNC(=O)CSc1ccc2nnc(-c3cccnc3)n2n1` it was “inactive”; in that of `COc1ccc(S(=O)(=O)Nc2ccccn2)c(C)c1C`, “inactive”; in that of `CCS(=O)(=O)Nc1cccc(-c2ccc3nnc(-c4cccnc4)n3n2)c1`, 27.5 µM (active).
As for `O=C(Nc1ccccc1)c1ccccc1NC(=O)C1CCCCC1`, the entry is “inactive”; as for `COc1ccc(C(C)=O)cc1Cn1cnc2c(cnn2C)c1=O`, 13.8 µM (active); as for `CC(C(=O)OCC(=O)N(C)C1(C#N)CCCCC1)N1C(=O)c2ccccc2C1=O` (stereo unspecified), 15.4 µM (active).
Consider `O=[N+]([O-])c1cc2c(c(CSc3nnc4ccccn34)c1)OCOC2`, for which the Potency is 13.8 µM (active).
